Where “and” joins values, the source holds several entries; their conditions need not be identical. Identical values can stand only once. Inconclusive results are not listed. Calls of active or inactive are those of the source. Unless noted, calls follow the shape of the dose curve; as a rule, active = well fitted curve in the direction sought with a large enough effect; inconclusive = small, poorly fitted or top-dose-only effect, or another doubt; inactive = no such curve, though single readings can be large; an effect the other way counts as inactive or inconclusive.
Assays:
[1] = qHTS to identify inhibitors of the type 1 interferon - major histocompatibility complex class I in skeletal muscle: primary screen against the NCATS Mechanism Interrogation Plate v5.0 (MIPE) Libary (AID 1347411); also: nearly all actives have a fitted effect of over 65% in size; also: potency is read from the fitted curve at half-maximal effect
Procedure, shortened: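 Luminescence from CRISPR HiBit-tagged endogenous HLA-B in human myoblasts reported MHC class I level after 24 h of IFN-beta (4 ng/ml) plus compound. Compounds ran as 11-point 1:3 series, top 46 uM final.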

[2] = molecular target: Glutathione peroxidase 1 (Homo sapiens) (UniProt P07203); test: Primary qHTS Assay for Inhibitors of Recombinant Selenoprotein Glutathione Peroxidase 1 (GPX1) (AID 1845191); also: nearly all actives have a fitted effect of over 65% in size
Procedure, shortened: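 GPX1 10 nM, GR 100 nM, GSH 1 mM, NADPH 0.5 mM, CHP 0.5 mM (final). 30-min cpd preincubation, RT. Ex340/Em450 read t=0, t=15 min.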

[3] = molecular target: Phospholipid hydroperoxide glutathione peroxidase GPX4 (Homo sapiens) (UniProt P36969); test: Primary qHTS Assay for Inhibitors of Recombinant Selenoprotein Glutathione Peroxidase 4 (GPX4) (AID 1845192); details: outcome: dose series up to 50 µM unless noted; also: nearly all actives have a fitted effect of over 65% in size; also: potency is read from the fitted curve at half-maximal effect
Procedure, shortened: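 qHTS, GR-coupled: GPX4 200 nM + cpd 30 min RT → GSH 1 mM, NADPH 0.5 mM, GR 100 nM → CHP 0.5 mM start; fluor 340/450 at t0 and t15 min; no-enzyme wells as control.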

[4] = qHTS drug screen for cell cycle checkpoint inhibitors in PARPi-resistant BRCA-mutant ovarian cancer cell lines. (AID 1963452; calls by dose curve; also: potency is read from the fitted curve at half-maximal effect); details: PEO1/OlaR viability, CellTiter-Glo luminescence, 96 h; for Z-AUC: stronger effect = lower value
Procedure, shortened: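 PEO1, PEO4 and PEO1/OlaR ovarian cancer cells, 600 per well, exposed 96 h at 37C to a dilution series. Viability read by CellTiter-Glo luminescence, normalized to DMSO and empty wells; activity summarized as Z-AUC.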

[5] = Primary qHTS for inhibitors of nuclear receptor binding SET domain protein 2 (NSD2) in an isogenic RCH-ACV NSD2 p.E1099K mutant (9B) (AID 1645876); also: nearly all actives have a fitted effect of over 70% in size; also: potency is read from the fitted curve at half-maximal effect
[6] = Primary qHTS for inhibitors of nuclear receptor binding SET domain protein 2 (NSD2) in an RCH-ACV wild type WT cells (2C) (AID 1645877); also: nearly all actives have a fitted effect of over 70% in size; also: potency is read from the fitted curve at half-maximal effect
[7] = qHTS assay to identify inhibitors of the type 1 interferon - major histocompatibility complex class I in skeletal muscle: Counter screen cell viability and HiBit confirmation (AID 1347412); details: iHSKM muscle cells + IFN-b, HiBiT or CellTiter-Glo, 24 h; HiBiT; also: potency is read from the fitted curve at half-maximal effect; nearly all actives have a fitted effect of over 60% in size
Procedure, shortened: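 Human myoblast knock-in line, 4.0 ng/ml IFN-beta stimulation, 24 h compound treatment. Endpoints: HiBiT lytic luminescence (HLA-B level) and CellTiter Glo (ATP). Dosing 12 concentrations, 3-fold steps, 46 uM highest final.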

[8] = measured here: PEO1 parental Z-AUC

Sequence of Phospholipid hydroperoxide glutathione peroxidase GPX4 (Homo sapiens) (P36969 whole entry, looked up): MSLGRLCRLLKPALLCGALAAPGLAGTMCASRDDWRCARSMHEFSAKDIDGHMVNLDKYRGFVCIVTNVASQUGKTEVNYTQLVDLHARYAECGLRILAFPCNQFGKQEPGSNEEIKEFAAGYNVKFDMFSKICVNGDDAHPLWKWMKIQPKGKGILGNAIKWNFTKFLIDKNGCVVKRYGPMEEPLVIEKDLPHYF
Sequence of Glutathione peroxidase 1 (Homo sapiens) (P07203 whole entry, looked up): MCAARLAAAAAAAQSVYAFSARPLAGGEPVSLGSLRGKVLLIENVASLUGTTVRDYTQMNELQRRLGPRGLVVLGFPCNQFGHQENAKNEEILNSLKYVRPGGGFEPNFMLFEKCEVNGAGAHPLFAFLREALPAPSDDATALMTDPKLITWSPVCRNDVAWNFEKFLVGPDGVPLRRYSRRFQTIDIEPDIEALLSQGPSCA

Row | SMILES | Potency [1] | Potency [2] | Potency [3] | Z-AUC [4] | Z-AUC [4, 8] | Z-AUC ([4]; measured here: PEO4 Z-AUC) | Potency [5] | Potency [6] | Potency [4] | Potency [7]
1 | CN(Cc1ccccc1)C(=O)c1ccc(S(=O)(=O)Nc2ccccc2)cc1 | inactive | inactive | inactive | -0.829 (inactive) | -0.00385 | 0.744 | – | – | – | –
2 | C[C@H]1[C@H](C)CC[C@]2(C(=O)O)CC[C@]3(C)C(=CC[C@@H]4[C@@]5(C)CC[C@H](O)C(C)(C)[C@@H]5CC[C@]43C)[C@H]12 | inactive | inactive | inactive | 0.556 (inactive) | 0.879 | 0.501 | inactive | inactive | – | –
3 | Cc1c(-c2ccc(-c3ccccc3F)cc2)nc2ccc(F)cc2c1C(=O)O | inactive | inactive | inactive | – | -1.54 | -1.34 | 0.105 µM (active) | 0.148 µM (active) | 2.75 µM (active) | –
4 | CN(CCOc1ccc(C[C@H](Nc2ccccc2C(=O)c2ccccc2)C(=O)O)cc1)c1ccccn1 | inactive | inactive | – | 0.115 (inactive) and 0.904 (inactive) | 0.442 and 0.488 | 0.445 and 0.87 | inactive | inactive | – | –
5 | CNC(=O)[C@@H](NC(=O)[C@H](CC(C)C)[C@H](O)C(=O)NO)C(C)(C)C | inactive | inactive | inactive | 1.14 (inactive) | 0.454 | 0.976 | 18.6 µM (active) | 13.2 µM (active) | – | –
6 | Nc1nc(F)nc2c1ncn2C1OC(COP(=O)(O)O)C(O)C1O (configuration not stated) | inactive | – | – | – | – | – | 2.95 µM (active) | – | – | –
7 | Cn1cc(/C=C2\C(=O)Nc3cccnc32)c2ccccc21 | 29.4 µM (active) | inactive | – | 1.01 (inactive) | 0.388 | -0.377 | 5.25 µM (active) | 8.33 µM (active) | – | –
8 | c1ccc(CNCc2ccc(CN3CCCNCCNCCCNCC3)cc2)nc1 | inactive | inactive | inactive | 1.17 (inactive) | 1.27 | 1.11 | inactive | inactive | – | –
9 | C[C@H](CCC(=O)O)[C@H]1CC[C@H]2[C@@H]3[C@@H](O)C[C@@H]4C[C@H](O)CC[C@]4(C)[C@H]3CC[C@]12C | inactive | inactive | inactive | 0.396 (inactive) | 1.43 | 1.41 | inactive | inactive | – | –
10 | COC[C@@H](c1ccc(C(F)(F)F)cc1)N1CCN(C2(C)CCN(C(=O)c3c(C)ncnc3C)CC2)C[C@@H]1C | inactive | inactive | inactive | 1.18 (inactive) | 1.03 | 0.78 | inactive | inactive | – | –
11 | Clc1cccc(-c2ccc(-c3nnc(CCCc4ccc5cccnc5n4)o3)cc2)c1 | inactive | – | inactive | 1.61 (inactive) | 1.52 | 1.67 | inactive | inactive | – | –
12 | COc1ccnc2[nH]cc(C(=O)C(=O)N3CCN(C(=O)c4ccccc4)C[C@H]3C)c12 | inactive | inactive | inactive | 1.3 (inactive) | 1.05 | 1.31 | inactive | inactive | – | –
13 | NS(=O)(=O)c1ccc(Cc2c(-c3cccc(-c4ccccc4)c3)nn(-c3nc(C(=O)O)cs3)c2CC2CC2)cc1 | inactive | inactive | 6.4 µM (active) | -1.08 (inactive) | -0.77 | -1.44 | – | 5.25 µM (active) | – | –
14 | C[C@]12CCC3[C@@H](CC[C@H]4NC(=O)C=C[C@]34C)[C@@H]1CC[C@@H]2C(=O)Nc1cc(C(F)(F)F)ccc1C(F)(F)F (some centres not stated) | inactive | – | – | -1.09 (inactive) | -1.05 | -1.07 | inactive | inactive | – | –
15 | COC1=C(OC)C(=O)C(C/C=C(\C)CC/C=C(\C)CC/C=C(\C)CC/C=C(/C)CC/C=C(\C)CC/C=C(\C)CC/C=C(\C)CC/C=C(\C)CC/C=C(\C)CCC=C(C)C)=C(C)C1=O | inactive | – | – | – | – | – | inactive | – | – | –
16 | CO[C@H]1/C=C\C=C(\C)C(=O)NC2=CC(=O)C(NCCN(C)C)=C(C[C@@H](C)C[C@H](OC)[C@H](O)[C@@H](C)/C=C(/C)[C@@H]1OC(N)=O)C2=O | 0.0466 µM (active) | inactive | inactive | – | -2.33 | -1.76 | 0.332 µM (active) | – | 0.219 µM (active) | 0.0176 µM (active)
17 | CC(=O)O/N=C1\C(=O)N(Cc2cc(Cl)ccc2Cl)c2ccc(Cl)cc21 | 14.7 µM (active) | inactive | – | 1.65 (inactive) | 1.54 | 1.73 | 5.9 µM (active) | 4.17 µM (active) | – | –
18 | CN(C)C[C@@H]1CCn2cc(c3ccccc32)C2=C(C(=O)NC2=O)c2cn(c3ccccc23)CCO1 | 4.66 µM (active) | inactive | inactive | 0.756 (inactive) | 0.389 | 0.797 | 7.42 µM (active) | – | – | 27.9 µM (active)
19 | Cc1ccc(-n2c(C)cc(-c3nnc4n3CCCCC4)c2C)cc1 | inactive | inactive | inactive | 1.28 (inactive) | 1.19 | 1.13 | 18.6 µM (active) | 18.6 µM (active) | – | –
20 | CC(=NNC(=O)c1cccc(S(=O)(=O)N2CCOCC2)c1)c1cc(Cl)ccc1O | inactive | – | – | – | – | – | 2.09 µM (active) | 1.48 µM (active) | – | –
21 | Cc1cccc(/C=N/Nc2cc(N3CCOCC3)nc(OCCc3ccccn3)n2)c1 | inactive | inactive | inactive | 0.655 (inactive) | 0.0151 | 0.106 | 0.468 µM (active) | 0.296 µM (active) | – | –
22 | C[C@H]1CC2[C@@H]3CCC4=CC(=O)C=C[C@]4(C)[C@@]3(F)[C@@H](O)C[C@]2(C)[C@@]1(O)C(=O)CO (some centres not stated) | inactive | inactive | inactive | -1.28 (inactive) | -0.45 | -0.996 | inactive | 0.105 µM (active) | – | –
23 | CC#Cc1cncc(-c2ccc3c(c2)[C@@]2(N=C(C)C(N)=N2)C2(CCC(OC)CC2)C3)c1 (some centres not stated) | inactive | inactive | inactive | 1.27 (inactive) | 0.521 | 0.345 | inactive | inactive | – | –
24 | COC1=C2C[C@H](C)C[C@H](OC)[C@H](O)[C@@H](C)/C=C(/C)[C@H](OC(N)=O)[C@@H](OC)/C=C\C=C(\C)C(=O)NC(=CC1=O)C2=O | 2.94 µM (active) | inactive | – | 0.322 (inactive) | 0.489 | 0.496 | inactive | – | – | 0.0279 µM (active)
25 | O=C(CCCc1ccc2cccnc2n1)NCc1cc(-c2ccc(F)c(C(F)(F)F)c2)no1 | inactive | inactive | inactive | -0.51 (inactive) | -0.432 | -0.394 | inactive | inactive | – | –
26 | Cn1cc(/C=C/C(=O)c2cccc(F)c2)cc1/C=C/C(=O)NO | inactive | inactive | – | 0.818 (inactive) | 0.213 | 0.291 | 14.8 µM (active) | 18.6 µM (active) | – | –
27 | CN1C(N)=N[C@](C)(c2cc(NC(=O)c3ccc(F)cn3)ccc2F)CS1(=O)=O | inactive | inactive | inactive | 1.51 (inactive) | 0.477 | 0.848 | inactive | inactive | – | –
28 | O=c1[nH]nc2c3c(cccc13)NC(CN1Cc3ccccc3C1)=N2 | inactive | inactive | inactive | -0.263 (inactive) | -0.113 | -0.251 | 20.9 µM (active) | 18.6 µM (active) | – | –
29 | COC(=O)[C@H]1[C@@H](O)[C@@]2(O)c3c(OC)cc(O[C@@H]4O[C@@H]([C@@H](O)CO)CO[C@H]4OC)cc3O[C@@]2(c2ccc(OC)cc2)[C@@H]1c1ccccc1 | inactive | inactive | inactive | 1.19 (inactive) | 0.913 | 0.648 | 4.68 µM (active) | 2.95 µM (active) | – | –
30 | COc1cc2c3c(n(CCCn4ccnc4)c(=O)c2cc1OC)-c1cc2c(cc1C3=O)OCO2 | inactive | inactive | inactive | – | -2.51 | -1.77 | 0.0105 µM (active) | 0.0132 µM (active) | 0.0078 µM (active) | –
